# Laboratory results taken from PubChem BioAssay AID2314 (National Center for Advancing Translational Sciences (NCATS), 2010).
# Out of some 300,000 compounds screened, about 37,000 (12%) were called active. Rule as the data show it: active = max response mostly above about 13% (no sharp cut-off); inactive = mostly below about 14%. Many of the other results were omitted from the sample, so actives are more common in it than they were.
# Experiment: Cycloheximide Counterscreen for Small Molecule Inhibitors of Shiga Toxin; also: read at 38.3 µM for the half of the compounds with a filed dose; 0% is about no effect
# Details: cell reporter, cycloheximide protein synthesis inhibition counterscreen; stronger effect = higher value
row,Structure (SMILES),max response
1,CCOc1ccc(Nc2nc(Cc3nnc(SCC(=O)c4ccc(C)cc4)o3)cs2)cc1,-3.13% (inactive)
2,CC(=O)c1cccc(NC(=O)c2cc(C)nn2-c2ccccc2)c1,12.3% (active)
3,CCOc1cccc(NC(=O)CC#N)c1,-0.681% (inactive)
4,O=C(CSc1ccc(/C=N/NC(=O)c2cccc(F)c2)o1)Nc1ccccc1,47.1% (active)
5,Cc1ccc2[nH]c(=O)c(CN3CCCCC3)c(-c3ccccc3)c2c1,-4.55% (inactive)
6,NC(=O)c1c(NC(=O)c2ccccc2)sc2c1CCCC2,31.6% (active)
7,COc1cc(OC)c(C(=O)OC(C)C(=O)Nc2cc(C(F)(F)F)ccc2Cl)cc1OC (stereo not given),4.97% (inactive)
8,Cc1nccc(-c2ccc(-n3c(C)ccc3C)cc2)n1,1.97% (inactive)
9,O=C(Nc1nc2ccc([N+](=O)[O-])cc2s1)c1ccc(S(=O)(=O)N2CCCc3ccccc32)cc1,-2.29% (inactive)
10,O=C(CNC1CCCCC1)NCC1(c2ccccc2)CCCC1,-3.76% (inactive)
11,CC1(C)COC(c2cccn2Cc2ccccc2Cl)=N1,2.16% (inactive)
12,O=C(NCCc1ccco1)c1nn(Cc2ccccc2)c(=O)c2ccccc12,11.7% (active)
13,CN1CCNC(=O)C1CC(=O)NCCC1=CCCCC1 (stereo not given),6.87% (inactive)
14,CCNC(=O)CC1C(=O)N(c2ccc(OC)cc2)C(=S)N1CCc1ccncc1 (stereo not given),-6.33% (inactive)
15,Cc1cccc(-n2c(C)cc(/C=N/NC(N)=S)c2C)c1,9.86% (inactive)
16,Cc1ccc(NC(=O)/C(=C\c2ccccc2)NC(=O)c2ccco2)cc1,0.86% (inactive)
17,Cc1c(/C=N\NC(=O)c2cc3ccccc3o2)c2ccccc2n1C,5.05% (inactive)
18,CC(C)c1ccc(OCC(O)CN2CCN(c3ccccn3)CC2)cc1 (stereo not given),-1.42% (inactive)
19,COc1ccccc1CC(=O)NCCc1c[nH]c2ccccc12,5.67% (inactive)
20,COc1ccc(CN(C)C(=O)c2cc(-c3ccc(C)cc3C)nc3ccccc23)c(OC)c1OC,9.76% (active)
21,O=C(NNS(=O)(=O)c1ccc(F)cc1)C1CCCCC1,-1.22% (inactive)
22,COc1ccc(C(C(=O)NC2CCCCC2)N(C(=O)c2snc(C(N)=O)c2N)c2ccccc2OC)cc1 (stereo not given),-4.3% (inactive)
23,Cc1ccc(N(C(=O)c2ccc(S(=O)(=O)N(C)C)cc2)C2C=CS(=O)(=O)C2)cc1 (stereo not given),-2.02% (inactive)
24,COCCNC(=O)COc1ccccc1C,0.731% (inactive)
25,O=C(NCCCN1CCOCC1)c1cc(-c2ccc(Cl)cc2)on1,-2.13% (inactive)

row,Structure (SMILES),max response
1,O=C(c1cccs1)N1CCC(c2nc3ccccc3s2)CC1,-1.42% (inactive)
2,Cc1ccccc1-c1nnn(CC(=O)c2ccc(S(=O)(=O)N3CCCC3)cc2)n1,0.345% (inactive)
3,COC(=O)c1ccc(CN2CCCC(C(=O)Nc3cccc(-n4cnnn4)c3)C2)cc1 (stereo not given),-1.47% (inactive)
4,O=C(Nc1ccncc1)c1c(F)cccc1F,14.2% (inactive)
5,COc1cc2c3c(c1)/C(=C1/SC(=S)NC1=O)C(=O)N3C(C)(C)C=C2C,-0.91% (inactive)
6,CCOC(=O)C(CC)/C(C)=N\NC(=O)c1cccc(C)c1 (stereo not given),27.9% (active)
7,Cc1ccc(S(=O)(=O)c2nc(-c3cccs3)oc2NCc2cccnc2)cc1,7.52% (inactive)
8,O=C(Nc1ccc2oc(-c3ccccc3F)nc2c1)c1ccco1,47.3% (active)
9,CCn1cc(C(=O)NCCCN2CCCCCC2)c(=O)c2cc(S(=O)(=O)N3CCc4ccccc4C3)ccc21,-1.21% (inactive)
10,CN(C)c1nc(NN)nc(Nc2ccc(F)cc2)n1,-3.59% (inactive)
11,O=C(O)CN1c2cccc3cccc(c23)S1(=O)=O,8.16% (inactive)
12,CCCCn1nc(C(=O)N2CCc3ccccc32)c2ccccc2c1=O,1.07% (inactive)
13,CC(C)[C@H](NC(=O)N1CCn2c1nc1ccccc12)C(=O)NC1CC1,12.8% (active)
14,CC(C)C[C@@H](NC(=O)[C@H]1CCCN1C(=O)Cc1ccccc1)C(N)=O,8.92% (inactive)
15,CN(CCC1CCOCC1)Cc1cn[nH]c1-c1ccc(-c2ccccc2)cc1,19% (active)
16,CCSc1ncc(Cl)c(C(=O)Nc2cc(C)ccc2C)n1,-0.976% (inactive)
17,CCC1(CC)NC(=O)N(Cc2nc3ccccc3s2)C1=O,19.8% (active)
18,O=C(NCCCN1CCOCC1)c1ccc(N2CCCC2)c([N+](=O)[O-])c1,1.3% (inactive)
19,CCN(CC)S(=O)(=O)c1ccc(N(C)Cc2cccc(OC)c2OC)nc1,10.4% (inactive)
20,O=C1/C(=C\c2cccnc2)CN(Cc2ccccc2)C/C1=C\c1cccnc1,7.45% (inactive)
21,Cc1ccc(SCC(=O)Nc2ccc3c(c2)OCCO3)cc1,73.6% (active)
22,CCOC(=O)c1ccccc1NS(=O)(=O)c1c(C)nc2sccn2c1=O,-3.59% (inactive)
23,O=C(NCc1cccnc1)c1cccc(-c2cc3ccccc3oc2=O)c1,12.9% (inactive)
24,O=C(Nc1cccc2ccccc12)N1CCC2(CC1)OCCO2,22.3% (active)
25,O=C(NCc1cccs1)c1cc(-c2ccccn2)nc2ccc(Br)cc12,-5.76% (inactive)
